# Screening data as filed in PubChem.
# Shown is part of a subset that was picked to be rich in hits.
# APE1 inh-1 – qHTS Assay for Inhibitors of the Human Apurinic/apyrimidinic Endonuclease 1 (APE1) | DNA repair nuclease/redox regulator APEX1 (Homo sapiens), P27695 | recombinant APE1, TAMRA/BHQ-2 abasic DNA cleavage fluorescence | Potency, µM (doses to about 65.8 µM), for the others: at the highest dose activity change, negative = inhibition, usual class: inhibitors | 350,000 tested, 0.35% active;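 further: potency means the concentration at half of the fitted maximal effect; plate controls were vehicle for no effect and reference inhibitor for full effect; nearly all actives have a fitted effect of over 55% in size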
# Target sequence (P27695 whole entry, looked up): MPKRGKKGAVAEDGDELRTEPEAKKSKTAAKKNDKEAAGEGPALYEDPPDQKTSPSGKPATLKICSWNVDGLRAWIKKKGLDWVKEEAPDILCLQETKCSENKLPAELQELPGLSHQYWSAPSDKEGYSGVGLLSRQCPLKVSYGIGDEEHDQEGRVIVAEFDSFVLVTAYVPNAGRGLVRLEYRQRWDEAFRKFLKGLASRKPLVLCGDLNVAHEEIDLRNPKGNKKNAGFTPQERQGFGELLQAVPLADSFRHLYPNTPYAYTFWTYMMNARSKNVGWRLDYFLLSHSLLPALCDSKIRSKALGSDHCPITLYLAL
#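 0.75 nM APE1 + cpd, 15 min RT; start w/ 50 nM TAMRA/BHQ-2 THF-abasic dsDNA; kinetic fluor 525/598 nm ×3 reads @60 s; Δ(read3−read1); normalized to DMSO and NSC13755 control wells.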
# BLM inh-1 – qHTS Assay for Inhibitors of Bloom's syndrome helicase (BLM); RecQ-like DNA helicase BLM (Homo sapiens), P54132; recombinant BLM DNA unwinding, fluorescence dequenching; Potency, µM (doses to about 56.1 µM), for the others: at the top dose activity change, negative = inhibition, hits mostly inhibitors; 350,000 tested, 0.2% active;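 further: potency means the concentration at half of the fitted maximal effect; plate controls were vehicle for no effect and no enzyme for full effect; nearly all actives have a fitted effect of over 35% in size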
# KDM4E inh – qHTS Assay for Inhibitors of Human Jumonji Domain Containing 2E (JMJD2E); Lysine-specific demethylase 4E (Homo sapiens), B2RXH2; JMJD2E catalytic domain, FDH-coupled NADH fluorescence (FDH is formaldehyde dehydrogenase); Potency, µM (titrated, usually from 57.1 µM), without a hit: at the top dose activity change, negative = inhibition, hits mostly inhibitors; 230,000 tested, 1.6% active; active means well fitted inhibition curve with a large enough effect, not every such curve was filed as active; inconclusive means small, poorly fitted or top-dose-only effect, or another doubt; inactive means no such curve, though single readings can be large or run the other way;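 further: potency means the concentration at half of the fitted maximal effect; 0% = wells with enzyme and -100% = buffer wells without enzyme; nearly all actives have a fitted effect of over 50% in size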
# Target sequence (B2RXH2 1-337 limits assumed): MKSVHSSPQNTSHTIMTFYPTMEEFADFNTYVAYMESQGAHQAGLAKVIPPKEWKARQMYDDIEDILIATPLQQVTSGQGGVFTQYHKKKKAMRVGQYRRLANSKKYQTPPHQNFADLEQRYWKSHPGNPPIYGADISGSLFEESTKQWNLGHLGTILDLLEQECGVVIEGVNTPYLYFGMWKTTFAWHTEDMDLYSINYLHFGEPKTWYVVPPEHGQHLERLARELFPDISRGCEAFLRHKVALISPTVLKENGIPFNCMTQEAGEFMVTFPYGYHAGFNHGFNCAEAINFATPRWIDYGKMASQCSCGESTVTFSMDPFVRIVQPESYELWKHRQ
# GCN5L2 inh-1 – qHTS Assay for Inhibitors of GCN5L2. Potency, µM (doses to about 58.9 µM), for the others: at the highest dose activity change, negative = inhibition, most hits filed as inhibitors. Histone acetyltransferase KAT2A (Homo sapiens), Q92830. AID 504327, 2011. 390,000 tested, 0.21% active. GCN5L2 HAT assay, ThioGlo1 CoA-SH fluorescence; further: potency means the concentration at half of the fitted maximal effect; on the % scale 0 is the no-effect control and ±100 the full control effect
#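 ThioGlo1-coupled HAT assay: 20nM GCN5L2, 70uM acetyl-CoA, 75uM H3(1-25) peptide, pH 7.5. Fluorescence read at 340/540nm at start and after 20 min at room temperature.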
# L3MBTL1 inh-1 – qHTS Assay for the Inhibitors of L3MBTL1; AlphaScreen L3MBTL1–H3K9me1 peptide binding; AID 485360, 2010; Lethal(3)malignant brain tumor-like protein 1 (Homo sapiens), Q9Y468; 230,000 tested, 0.66% active; Potency, µM (series often up to 57.1 µM), inactives show at the top dose activity, negative = inhibition, usual class: inhibitors; further: potency means the concentration at half of the fitted maximal effect; on the % scale 0 is the no-effect control and ±100 the full control effect; nearly all actives have a fitted effect of over 60% in size
#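 AlphaScreen assay: L3MBTL1 (50 nM final) was preincubated 30 min at room temperature with biotinylated H3(1-15)K9me1 peptide (75 nM final), then 30 min with library compounds; streptavidin donor and nickel chelate acceptor beads (10 ug/mL final) added, 30 min dark.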
# RECQ1 helicase – qHTS Assay for Inhibitors of RecQ-Like Dna Helicase 1 (RECQ1); ATP-dependent DNA helicase Q1 (Homo sapiens), P46063; RECQ1 DNA unwinding, red fluorescence kinetic read; Potency, µM (highest dose often 57.3 µM), inactives show at the highest dose activity, negative = inhibition, most hits filed as inhibitors; 240,000 tested, 0.54% active; AID 2549, 2010;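 further: potency means the concentration at half of the fitted maximal effect; plate controls were vehicle for no effect and no enzyme for full effect; nearly all actives have a fitted effect of over 30% in size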
#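 50 nM RECQ1T1 preincubated 15 min with compound in Tris pH 8.0 buffer with MgCl2, DTT, Tween-20 and 2.5 ug/ml poly(dI-dC); started with 200 nM TAMRA/BHQ-2 forked duplex and 2 mM ATP. Unwinding read as fluorescence (525/598 nm), two reads 2 h apart.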
# APE1 dye cs – Counterscreen for APE1 Inhibitors: Fluorescent Dye Displacement Assay; shares compounds with APE1 inh-1; DNA fluorescent dye displacement counterscreen, fluorescence; Potency, µM (doses to about 28.5 µM), without a hit: at the top dose activity change, negative = inhibition, most hits filed as inhibitors; 480 tested, 7% active; AID 2564, 2010;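 further: loss of thiazole orange fluorescence as the dye is displaced from duplex DNA; potency means the concentration at half of the fitted maximal effect; 0% = ThO with dsDNA and no compound and -100% = ThO without dsDNA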
# EndoIV counter – Counterscreen for APE1 Inhibitors: qHTS Assay for Inhibitors of Endonuclease IV. shares compounds with APE1 inh-1. E. coli Endo IV, fluorogenic AP-site DNA cleavage. Potency, µM (doses to about 27.1 µM), for the others: at the top dose activity change, negative = inhibition, actives largely listed as inhibitors. 560 tested, 4% active. AID 2565, 2010;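 further: potency means the concentration at half of the fitted maximal effect; plate controls were uninhibited enzyme wells for no effect and no enzyme buffer wells for full effect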
# APE1 inh-2 – Confirmation qHTS Assay for Inhibitors of the Human Apurinic/apyrimidinic Endonuclease 1 (APE1); AID 2572, 2010; 750 tested, 44% active; Potency, µM (highest dose often 57.1 µM), for inactives: at the top dose activity change, negative = inhibition, usual class: inhibitors; purified APE1, fluorogenic abasic-site DNA cleavage; shares compounds with APE1 inh-1; further: potency means the concentration at half of the fitted maximal effect; on the % scale 0 is the no-effect control and ±100 the full control effect; nearly all actives have a fitted effect of over 30% in size
# APE1 FP inh – qHTS FP-Based Assay for Inhibitors of the Human Apurinic/apyrimidinic Endonuclease 1 (APE1). 480 tested, 7% active. APE1 binding to TAMRA-labelled double-stranded DNA, fluorescence polarization displacement. shares compounds with APE1 inh-1. Potency, µM (top dose mostly 28.5 µM), for the others: top-dose activity, negative = inhibition, usual class: inhibitors. AID 2573, 2010; further: potency means the concentration at half of the fitted maximal effect; on the % scale 0 is the no-effect control and ±100 the full control effect
# BLM inh-2 – qHTS Confirmation Assay for Inhibitors of Bloom's syndrome helicase (BLM); AID 2585, 2010; Potency, µM, without a hit: max response, negative = inhibition, hits mostly inhibitors; shares compounds with BLM inh-1; BLM DNA unwinding, fluorescence quenching, biochemical; 220 tested, 40% active;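 further: strand separation dequenches TAMRA so unwinding raises red fluorescence; potency means the concentration at half of the fitted maximal effect; series mostly up to about 69 µM; on the % scale 0 is the no-effect control and ±100 the full control effect; nearly all actives have a fitted effect of over 45% in size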
# L3MBTL1 inh-2 – qHTS Assay for the Inhibitors of L3MBTL1: Hit Validation. Potency, µM, hits mostly inhibitors. 500 tested, 91% active. shares compounds with L3MBTL1 inh-1. L3MBTL1 methyl-lysine binding inhibition, biochemical qHTS; further: potency means the concentration at half of the fitted maximal effect; nearly all actives have a fitted effect of over 70% in size
# L3MBTL1 ctr – qHTS Assay for the Inhibitors of L3MBTL1: Hit Validationin AlphaScreen Counterscreen; 500 tested, under 10 active; AlphaScreen counterscreen, signal inhibition; Potency, µM (doses to about 57.1 µM), without a hit: at the highest dose activity change, negative = inhibition, actives largely listed as inhibitors; shares compounds with L3MBTL1 inh-1; AID 602224, 2012; further: potency means the concentration at half of the fitted maximal effect; 0% is about no effect
# GCN5L2 inh-2 – qHTS Assay for Inhibitors of GCN5L2: Hit confirmation; shares compounds with GCN5L2 inh-1; GCN5L2 HAT, ThioGlo1 CoA fluorescence, 20 min; Potency, µM, hits mostly inhibitors; 140 tested, 70% active; AID 588347, 2011
# Active calls of the source: *; i = inactive; ? = inconclusive; . = no result given; [ ] = remark or other dose. Unless noted, the call rests on the fitted dose curve; in most records, active means well fitted curve in the direction sought with a large enough effect; inconclusive means small, poorly fitted or top-dose-only effect, or another doubt; inactive means no such curve, though single readings can be large; an effect the other way counts as inactive or inconclusive.
SMILES,APE1 inh-1,BLM inh-1,KDM4E inh,GCN5L2 inh-1,L3MBTL1 inh-1,RECQ1 helicase,BLM inh-2,others
Cc1cccc(C)c1NC(=O)CSc1nnc(-c2ccco2)c(-c2ccco2)n1,16µM*,6%,?,13µM*,2.8µM*,14µM*,.,APE1 dye cs=?;EndoIV counter=-2%;APE1 inh-2=3.5µM*;APE1 FP inh=-23%;L3MBTL1 inh-2=2.7*;L3MBTL1 ctr=-29%;GCN5L2 inh-2=?
CCCCn1c(=O)[nH]c2nc3cc(N)ccc3nc2c1=O,13%,5.6µM*,-3%,-19%,-5%,-9%,?,
COC(=O)c1ccc(CSc2nc3scc(-c4cccs4)c3c(=O)[nH]2)o1,-8%,25µM*,1%,-19%,?,-26%,?,
CC1=NN(c2ccccc2)C(=O)/C1=C/c1c(O)n(-c2ccc(F)c(Cl)c2)[nH]c1=O,-5%,18µM*,-15%,?,-29%,-6%,36µM*,
Cc1ccccc1NC(=O)C1CCN(C(=O)c2ccc(F)cc2)CC1,.,-3%,.,-1%,.,.,.,
O=C(CCCn1c(SCC(=O)NC2CCCCC2)nc2ccccc2c1=O)NCC1CCCO1 (centres undefined),3%,0%,4%,-2%,-3%,-4%,.,
Cc1cccc(C(=O)NCc2nnc(SCC(=O)Nc3nncs3)n2C)c1,-5%,-3%,.,-11%,.,.,.,
COc1cc(-c2nc3ccc(N4CCN(C)CC4)cc3[nH]2)cc(OC)c1OC,-11%,20µM*,?,?,-12%,-14%,?,
CCOc1ccc2nc3cc(NCc4ccc(OC)cc4)ccc3c(N)c2c1,-22%,14µM*,.,-3%,.,.,7.3µM*,
COc1cc(/C=C2/NC(=O)NC2=O)cc(Br)c1OCc1ccc(C(=O)O)cc1,?,-18%,-25%,-12%,.,-1%,.,APE1 inh-2=?
O=C(CSc1nnc2scc(-c3ccccc3)n12)Nc1nsc(-c2ccccc2)n1,-3%,20µM*,-5%,-12%,2%,5%,36µM*,
O=C(CCc1c[nH]c2ccccc12)NC(Cc1c[nH]c2ccccc12)C(=O)O (centres undefined),21µM*,32µM*,.,-15%,.,.,-8%,
O=C(CSc1nc(-c2ccc(F)cc2)nc2c1Cc1ccccc1O2)Nc1ccc(C(=O)O)cc1,?,8.9µM*,?,14µM*,5µM*,?,29µM*,APE1 dye cs=3.2µM*;EndoIV counter=?;APE1 inh-2=4.5µM*;APE1 FP inh=-38%
CC(C)=CCOc1ccc(/C=C/C(=O)c2ccc(OCC=C(C)C)cc2OCC(=O)O)cc1,4%,16µM*,.,10µM*,.,i,?,
CCc1cc2c(=O)c(-c3nc4ccccc4n3C)coc2c(CN2CCN(C)CC2)c1O,?,-12%,?,-6%,6%[11.4 µM],?,.,APE1 inh-2=?
COc1ccc2c(c1)C(=NNC(=O)c1ccccn1)c1cc(OC)ccc1-2,11%,10µM*,-1%,25%,2%,-5%,29µM*,
CC(C)[C@@H](N)C(=O)O,-2%,-16%,.,8%,.,i,.,
O=c1oc(-c2ccccc2)nc2sc3c(c12)CCC3,1%,14µM*,-11%,?,13µM*,2%,?,
CCn1cc(C(=O)NCc2ccco2)c(=O)c2cc(F)c(N3CCN(C(=O)c4ccco4)CC3)cc21,?,-22%,?,-17%,26%[11.4 µM],-26%,.,APE1 inh-2=?
CCOc1sc2nc(C)n(CC(=O)Nc3cccc(C)c3)c(=O)c2c1C,.,2%,.,11%,.,.,.,
COc1ccc(Cc2nc3ccccc3n2CC(=O)N/N=C/c2ccc(C)cc2O)cc1OC,-4%,10µM*,-1%,-23%,-15%,9%,?,
O=C1C=C(NCCN2CCOCC2)C(=O)c2cnccc21,1%,25µM*,-5%,-2%,?,0%,?,
NC1(C(=O)O)CCc2cc(P(=O)(O)O)ccc21 (centres undefined),9%,.,.,-14%,.,-25%,.,
